Laboratory results published in PubChem BioAssay (NCATS).
Inconclusive results are not listed. Values without a mark were called inactive. Active and inactive are the calls of the source. The call rests on the fitted dose curve; in most records, active means well fitted inhibition curve with a large enough effect; inconclusive means small, poorly fitted or top-dose-only effect; inactive means flat fitted curve, though single readings scatter.

How the values were obtained:
CRL-7250 = normal cell line; experiment: Cytotoxic Profiling of Annotated Libraries Using Quantitative High-Throughput Screening (AID 1296008); conditions: Five cell lines viability, CellTiter-Glo ATP luminescence, 48-72 h; max response: stronger effect = lower value; further: potency means the concentration at half of the fitted maximal effect; on max response: on the % scale 0 is the no-effect control and ±100 the full control effect
Method in brief: (§1)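 Compounds were pin-transferred onto cells and incubated 48 or 72 hr at 37 degree Celsius, 95% humidity. CellTiter-Glo was added, plates sat 10 min at room temperature, then ATP-coupled luminescence was imaged as the viability read-out.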

HEK293 = experiment: as above; conditions: Five cell lines viability, CellTiter-Glo ATP luminescence, 48-72 h; max response: stronger effect = lower value
Method in brief: as §1

HaCat [1] = experiment: as above; conditions: Five cell lines viability, CellTiter-Glo ATP luminescence, 48-72 h; max response: stronger effect = lower value
Method in brief: as §1

KB-3-1 = experiment: as above; conditions: Five cell lines viability, CellTiter-Glo ATP luminescence, 48-72 h; max response: stronger effect = lower value
Method in brief: as §1

NIH3T3 = experiment: as above; conditions: Five cell lines viability, CellTiter-Glo ATP luminescence, 48-72 h; max response: stronger effect = lower value
Method in brief: as §1

MCC-13 = experiment: qHTS assay to identify novel small-molecules to repurpose for Merkel cell carcinoma treatment (AID 1296009); conditions: MCC and control cell lines, CellTiter-Glo viability, 72 h; series mostly up to 46 µM
Method in brief: (§2)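 qHTS format: cells treated with library compounds in DMSO across 8 (NPC) or 11 (MIPE) concentrations. Readout after 72 hr at 37 degree celsius was CellTiter-Glo luminescence.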

MCC-26 = experiment: as above; conditions: MCC and control cell lines, CellTiter-Glo viability, 72 h; series mostly up to 46 µM
Method in brief: as §2

W2 = experiment: qHTS profiling for inhibitors of Plasmodium falciparum proliferation (AID 504749);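 further: 0% = DMSO vehicle and full inhibition = artemisinin control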; conditions: P. falciparum in erythrocytes, SYBR Green DNA, 72 h; series mostly up to 28.7 µM
Method in brief: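 Parasite proliferation within erythrocytes, 72 h exposure. Endpoint: SYBR Green I fluorescence after overnight lysis at room temperature. Controls: 0.29 uM artemisinin, DMSO.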

HACAT [2] = experiment: qHTS assay to identify novel small-molecules to repurpose for Merkel cell carcinoma treatment (AID 1296009); conditions: MCC and control cell lines, CellTiter-Glo viability, 72 h; at 44.8 µM (top of the series) unless noted
Method in brief: as §2

HEK293T = experiment: as above; conditions: MCC and control cell lines, CellTiter-Glo viability, 72 h; at 44.8 µM (top of the series) unless noted
Method in brief: as §2
Further: nearly all actives have a fitted effect of over 60% in size.

Which results are given for NS(=O)(=O)c1cc2c(cc1Cl)NC(CC1CCCC1)NS2(=O)=O (stereo not drawn)?
max response (CRL-7250): -2.46%; max response (HEK293): -7.58%; max response (HaCat [1]): -5.14%; max response (KB-3-1): 7.67%; max response (NIH3T3): 2.98%; Potency (MCC-13): inactive; Potency (MCC-26): inactive

Which max response (CRL-7250) does the source give for COC(=O)C(c1ccccc1Cl)N1CCc2sccc2C1 (stereo not drawn) here?
The max response was -10.1%.

And the max response (HEK293)?
Its max response is 4.89%.

And the max response (HaCat [1])?
The max response was 4.22%.

And the max response (KB-3-1)?
The max response was -8.1%.

And the max response (NIH3T3)?
Its max response is -4.69%.

What about the Potency (MCC-13) of the same compound?
The Potency was “inactive”.

What about the Potency (MCC-26) of the same compound?
Its Potency is “inactive”.

For O=C1C(CCS(=O)c2ccccc2)C(=O)N(c2ccccc2)N1c1ccccc1 (stereo not drawn), which Potency (W2) is on record?
The Potency was “inactive”.

What about the max response (CRL-7250) of the same compound?
Its max response is -1.85%.

And the max response (HEK293)?
Its max response is -3.91%.

What about the outcome (HaCat [1]) of the same compound?
The outcome was “inactive”.

What about the max response (KB-3-1) of the same compound?
Its max response is 4.22%.

What about the max response (NIH3T3) of the same compound?
Its max response is -2.37%.

And the outcome (HACAT [2])?
The outcome was “inactive”.

What about the Potency (MCC-13) of the same compound?
Its Potency is “inactive”.

What about the Potency (MCC-26) of the same compound?
Its Potency is “inactive”.

Which max response (CRL-7250) does the source give for O=[N+]([O-])c1ccc(/C=N\O)o1 here?
Its max response is -1.03%.

And the max response (HEK293)?
Its max response is -8.88%.

And the max response (HaCat [1])?
Its max response is 1.07%.

And the max response (KB-3-1)?
Its max response is -13.1%.

And the max response (NIH3T3)?
The max response was -18.1%.

And the Potency (MCC-13)?
The Potency was “inactive”.

What about the Potency (MCC-26) of the same compound?
Its Potency is “inactive”.

Which Potency (W2) does the source give for C/C=C/c1ccc(O)c(OC)c1 here?
Its Potency is “inactive”.

What about the max response (CRL-7250) of the same compound?
Its max response is -0.654%.

What about the max response (HEK293) of the same compound?
Its max response is -2.94%.

What about the outcome (HaCat [1]) of the same compound?
The outcome was “inactive”.

And the max response (KB-3-1)?
The max response was -3.67%.

What about the max response (NIH3T3) of the same compound?
Its max response is -0.28%.

What about the outcome (HACAT [2]) of the same compound?
Its outcome is “inactive”.

And the Potency (MCC-13)?
Its Potency is “inactive”.

Cc1cc(NS(=O)(=O)c2ccc(N)cc2)nc(C)n1 was tested. Which Potency (W2) did it give?
Its Potency is “inactive”.

What about the max response (CRL-7250) of the same compound?
Its max response is -3.14%.

And the max response (HEK293)?
Its max response is -0.689%.

And the outcome (HaCat [1])?
Its outcome is “inactive”.

What about the max response (KB-3-1) of the same compound?
Its max response is 15.3%.

What about the max response (NIH3T3) of the same compound?
Its max response is 4.17%.

And the outcome (HACAT [2])?
Its outcome is “inactive”.

And the Potency (MCC-13)?
The Potency was “inactive”.

What about the Potency (MCC-26) of the same compound?
Its Potency is “inactive”.

Which results are given for CCCCc1cc2ccccc2c(OCCN(C)C)n1?
max response (CRL-7250): -9.77%; Potency (HEK293): 18.8 µM (active); outcome (HaCat [1]): inactive; max response (KB-3-1): -3.23%; max response (NIH3T3): -15.9%; outcome (HACAT [2]): inactive; Potency (MCC-13): inactive; Potency (MCC-26): inactive

Which results are given for NCCNC(=O)c1ccc(Cl)cn1?
Potency (W2): inactive; outcome (CRL-7250): inactive; max response (HEK293): -1.7%; outcome (HaCat [1]): inactive; max response (KB-3-1): -16.4%; max response (NIH3T3): 2.21%; outcome (HACAT [2]): inactive; Potency (MCC-13): inactive; Potency (MCC-26): inactive

With CC(O)Cn1cnc2c1c(=O)n(C)c(=O)n2C (stereo not drawn) as the compound, how does the max response (CRL-7250) read?
Its max response is 2.85%.

What about the max response (HEK293) of the same compound?
Its max response is 1.15%.

And the max response (HaCat [1])?
The max response was -17.4%.

What about the max response (KB-3-1) of the same compound?
The max response was 13.1%.

What about the max response (NIH3T3) of the same compound?
The max response was -9.57%.

What about the Potency (MCC-13) of the same compound?
The Potency was “inactive”.

What about the Potency (MCC-26) of the same compound?
The Potency was “inactive”.

O=C(Oc1cccc2cccnc12)c1ccccc1 was tested. Which max response (CRL-7250) did it give?
Its max response is -27.3%.

What about the max response (HEK293) of the same compound?
The max response was -102%.

What about the max response (HaCat [1]) of the same compound?
The max response was -16.2%.

And the max response (KB-3-1)?
The max response was 6.72%.

Which max response (CRL-7250) does the source give for CCC1NC(=O)c2cc(S(N)(=O)=O)c(Cl)cc2N1 (stereo not drawn) here?
The max response was -0.729%.

And the max response (HEK293)?
Its max response is -0.132%.

What about the max response (HaCat [1]) of the same compound?
Its max response is -3.39%.

And the max response (KB-3-1)?
The max response was -10.4%.

What about the max response (NIH3T3) of the same compound?
Its max response is 3.38%.

And the Potency (MCC-13)?
Its Potency is “inactive”.

What about the Potency (MCC-26) of the same compound?
The Potency was “inactive”.

For CC(=O)Nc1ccc(OCC(O)CNC(C)C)cc1 (stereo not drawn), which Potency (W2) is on record?
The Potency was “inactive”.

And the max response (CRL-7250)?
Its max response is -5.23%.

And the max response (HEK293)?
The max response was 4.87%.

What about the outcome (HaCat [1]) of the same compound?
The outcome was “inactive”.

And the max response (KB-3-1)?
The max response was -4.81%.

And the max response (NIH3T3)?
The max response was -0.995%.

And the outcome (HACAT [2])?
Its outcome is “inactive”.

What about the Potency (MCC-13) of the same compound?
The Potency was “inactive”.

Which results are given for CN(C)CCOC(=O)C(c1ccccc1)C1(O)CCCC1 (stereo not drawn)?
max response (CRL-7250): -17.7%; outcome (HEK293): inactive; outcome (HaCat [1]): inactive; max response (KB-3-1): -12%; max response (NIH3T3): -1.59%; outcome (HACAT [2]): inactive; outcome (HEK293T): inactive; Potency (MCC-13): inactive; Potency (MCC-26): inactive

With CN(C)C(=O)Nc1ccc(Cl)c(Cl)c1 as the compound, how does the max response (CRL-7250) read?
The max response was 2.46%.

What about the max response (HEK293) of the same compound?
Its max response is 3.61%.

And the max response (HaCat [1])?
Its max response is -27.1%.

What about the max response (KB-3-1) of the same compound?
The max response was -25.2%.

And the max response (NIH3T3)?
The max response was -5.25%.

And the Potency (MCC-13)?
The Potency was “inactive”.

With Cc1cc(C)cc(OCC2CNC(=O)O2)c1 (stereo not drawn) as the compound, how does the max response (CRL-7250) read?
Its max response is 2.93%.

And the max response (HEK293)?
The max response was 3.06%.

And the max response (HaCat [1])?
Its max response is -13.4%.

What about the max response (KB-3-1) of the same compound?
Its max response is 2.21%.

What about the max response (NIH3T3) of the same compound?
Its max response is 0.518%.

And the Potency (MCC-13)?
Its Potency is “inactive”.

And the Potency (MCC-26)?
Its Potency is “inactive”.

Which results are given for C[N+]12CCC(CC1)C(OC(=O)C(O)(c1ccccc1)c1ccccc1)C2 (stereo not drawn)?
max response (CRL-7250): 3.27%; max response (HEK293): -6.95%; max response (HaCat [1]): -16.2%; max response (KB-3-1): 1.71%; max response (NIH3T3): 0.982%; Potency (MCC-13): inactive; Potency (MCC-26): inactive

How did the max response (CRL-7250) turn out when Cc1cc(-c2ccccc2)nnc1NCCN1CCOCC1 was run?
The max response was -17.2%.

And the max response (HEK293)?
The max response was 1.05%.

What about the max response (HaCat [1]) of the same compound?
Its max response is -33.8%.

And the max response (KB-3-1)?
Its max response is -13.9%.

And the max response (NIH3T3)?
Its max response is -3.42%.

And the Potency (MCC-13)?
Its Potency is “inactive”.

And the Potency (MCC-26)?
Its Potency is “inactive”.

With CC[C@]12CCCN3CCc4c(n(c5ccccc45)C(=O)C1)[C@@H]32 as the compound, how does the max response (CRL-7250) read?
Its max response is 2.69%.

What about the Potency (HEK293) of the same compound?
The Potency was 7.5 µM (active).

What about the max response (HaCat [1]) of the same compound?
Its max response is -22.7%.

Which results are given for CC1(COc2ccc(CC3SC(=O)NC3=O)cc2)CCCCC1 (stereo not drawn)?
Potency (W2): inactive; outcome (CRL-7250): inactive; max response (HEK293): 0.676%; outcome (HaCat [1]): inactive; max response (KB-3-1): -1.45%; outcome (NIH3T3): inactive; outcome (HACAT [2]): inactive; Potency (MCC-13): inactive; Potency (MCC-26): inactive
